This is a sample that favours compounds with a hit; in the whole collection about 1.2% have one here.
KCNH2 3.1 block: blocks the human KCNH2 3.1 channel isoform; U2OS KCNH2 3.1, thallium flux FluxOr; active compounds read low; activity change, % (tested at about 1.8 µM); hit rate 0.95% among 340,000; AID 720553;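 active means maximum activity change below -70%; inconclusive means maximum activity change from -70% to -50%; inactive means maximum activity change above -50%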;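 further: thallium influx rate constant from kinetic fluorescence after stimulation buffer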
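FluxOr-based Tl+ influx in U2OS cells transduced with KCNH2 3.1 virus; rate constants normalized to DMSO controls.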
IDH1 R132H inh: human IDH1 R132H inhibition. O75874. IDH1-R132H enzyme, NADPH consumption, diaphorase/resazurin fluorescence. Potency, µM (series often up to 76.6 µM), hits mostly inhibitors. hit rate 0.093% among 390,000; further: nearly all actives have a fitted effect of over 65% in size
Target sequence (O75874 whole entry R132H, stated change not applied): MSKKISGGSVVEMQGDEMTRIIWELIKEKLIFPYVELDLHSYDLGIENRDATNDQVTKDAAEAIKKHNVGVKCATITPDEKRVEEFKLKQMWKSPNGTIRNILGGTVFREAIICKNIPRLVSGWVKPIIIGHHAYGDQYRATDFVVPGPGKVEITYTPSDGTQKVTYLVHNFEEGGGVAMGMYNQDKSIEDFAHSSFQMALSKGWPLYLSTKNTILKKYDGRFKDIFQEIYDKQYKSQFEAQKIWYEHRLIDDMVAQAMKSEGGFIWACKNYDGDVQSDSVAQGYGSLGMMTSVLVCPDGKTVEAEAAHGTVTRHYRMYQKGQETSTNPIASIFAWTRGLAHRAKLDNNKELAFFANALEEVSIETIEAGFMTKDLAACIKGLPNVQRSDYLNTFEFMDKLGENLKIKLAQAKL
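IDH1-R132H (0.5 ug/mL) preincubated 30 min with compound, then NADPH (0.016 mM) and alpha-KG (2 mM) added; 80 min at RT, pH 7.5. Remaining NADPH coupled via diaphorase/resazurin to fluorescence (540/590 nm); concentration-response curves normalized to no-enzyme control.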
KCNH2 WT inh: KCNH2 (human, wildtype) channel inhibition; activity change, % at 1.84 µM; AID 720551; U2OS, BacMam KCNH2, thallium flux FluxOr; active compounds read low; hit rate 0.37% among 340,000;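 active means maximum activity change below -70%; inconclusive means maximum activity change between -70% and -50%; inactive means maximum activity change above -50%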
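U2OS cells were transduced with wild-type KCNH2 virus (2.03 x 10^8 / mL) for 4 h at room temperature, then cultured overnight at 37 C. Thallium flux was read with FluxOr dye. Rate constants were normalized to DMSO controls.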
ASM inhibitor: blocks human secretory acid sphingomyelinase | P17405 | placental ASM, HMU-PC fluorogenic substrate, 60 min | Potency, µM (titrated, usually from 57.5 µM), usual class: inhibitors | hit rate 0.006% among 340,000
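Human placenta-derived ASM enzyme was preincubated with compound for 10 minutes at room temperature, then given fluorogenic substrate HMU-PC0 (9 uM final) for 60 minutes at 37 °C; a pH 10 stop preceded fluorescence reading at Ex 386/Em 447 nm.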
Anesthetic bind: binds horse apoferritin like a general anesthetic; AID 485281; Potency, µM (doses to about 77.5 µM), hits mostly inhibitors; hit rate 0.074% among 350,000; P02791; apoferritin/1-aminoanthracene competitive binding, fluorescence; further: nearly all actives have a fitted effect of over 20% in size
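Read-out: endpoint 1-AMA fluorescence, excitation 380 nm and emission 535 nm, after compounds sit 10 min at room temperature with 10 uM horse-spleen apoferritin in 50% saturated 1-AMA/PBS. Values come from four-parameter Hill fits.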
Resorufin autofl: counter-screen for mutant IDH1 inhibitors: fluorescence interference. 750 tested, under 10 active. inhibition of signal, % at 51.2 µM. Resorufin detection reagent fluorescence interference, cell-free. shares compounds with IDH1 R132H inh
IDH1 WT: selectivity of mutant IDH1 inhibitors: human wild-type IDH1 | hit rate 9% among 750 | WT IDH1 enzyme, NADPH diaphorase/resazurin fluorescence | shares compounds with IDH1 R132H inh | Potency, µM (doses to about 115 µM), usual class: inhibitors | AID 623995; further: nearly all actives have a fitted effect of over 55% in size
Target sequence (O75874 whole entry, looked up): as the sequence (O75874 whole entry R132H, stated change not applied) above, with H132R counted along it
mIDH1 confirm: confirmation of human mutant IDH1 inhibitors | IDH1 R132H enzyme, NADPH diaphorase/resazurin fluorescence | hit rate 83% among 750 | Potency, µM (series often up to 76.6 µM), hits mostly inhibitors | AID 624002 | shares compounds with IDH1 R132H inh; further: nearly all actives have a fitted effect of over 50% in size
Hits are given with their value; i = inactive; ? = inconclusive; nt = no result given; [ ] = remark or other dose. Unless noted, the call rests on the fitted dose curve; in most records, active means well fitted curve in the direction sought with a large enough effect; inconclusive means small, poorly fitted or top-dose-only effect, or another doubt; inactive means no such curve, though single readings can be large; an effect the other way counts as inactive or inconclusive.

SMILES | KCNH2 3.1 block | IDH1 R132H inh | KCNH2 WT inh | ASM inhibitor | Anesthetic bind | Resorufin autofl | IDH1 WT | mIDH1 confirm
O=C(NCc1ccco1)C(c1cccs1)N(C(=O)Cc1cccs1)c1ccccc1 (centres undefined) | i | ? | i | i | i | i | i | ?
COc1ccc(C2CC(=O)c3cc(-c4nc(-c5cccc([N+](=O)[O-])c5)cs4)c(=O)n(-c4ccc(C)c(C)c4)c3C2)cc1 (centres undefined) | nt | i | nt | nt | i | nt | nt | nt
COc1cccc(C(=O)Nc2ccc(NC(=O)c3ccco3)c(Cl)c2)c1 | i | i | i | i | i | nt | nt | nt
CCCCNC(=O)Cn1nc(-c2ccc(C)cc2)ccc1=O | i | i | i | i | ? | nt | nt | nt
CN(C)c1ccc(-c2c(C3C4C=CCCC4(C)C(=O)N3Cc3ccccc3)ccc3ccccc23)cc1 (centres undefined) | nt | nt | nt | nt | i | nt | nt | nt
O=C(O)c1ccc(N2C(=O)c3[nH]nc(-c4ccccc4)c3C2c2cccc(F)c2)cc1 (centres undefined) | nt | ? | nt | nt | i | i | i | 32µM
Cc1ccc(N(CC(=O)Nc2ccc(Cl)cc2)S(=O)(=O)c2cccc3nonc23)cc1 | nt | i | nt | nt | i | nt | nt | nt
COc1ccc(C2c3c(-c4ccccc4)n[nH]c3C(=O)N2c2ccc(C(=O)O)cc2)cc1 (centres undefined) | i | 52µM | i | i | i | i | ? | 45µM
CN(C)/N=N/c1nc[nH]c1C(N)=O | nt | nt | nt | nt | i | nt | nt | nt
CC(C)(C)C1CCc2sc(-c3nnc(CCl)o3)cc2C1 (centres undefined) | i | 52.1µM | i | i | ? | i | i | 39.8µM
COc1ccc(N(CC(=O)N2CCN(c3ccc(Cl)cc3)CC2)S(=O)(=O)c2c(C)n[nH]c2C)cc1 | i | ? | i | i | i | i | i | 13µM
COc1cccc(C(C(=O)NC2CCCCC2)N(C(=O)c2cccs2)c2ccc3c(c2)OCO3)c1 (centres undefined) | i | ? | i | i | i | i | i | i
CC(=O)c1cccc(N(C(=O)CS(=O)CC(=O)Nc2ccc(F)cc2)C(C(=O)NC2CCCCC2)c2ccc(C)o2)c1 (centres undefined) | i | ? | i | i | i | i | i | 16µM
O=C(NC1CCCCC1)C(c1ccccc1)N(C(=O)Cc1ccsc1)c1ccccc1 (centres undefined) | i | ? | i | i | i | i | i | 0.63µM
COc1cc(C(=O)NCCc2ccc(S(N)(=O)=O)cc2)cc(OC)c1OC | i | i | i | i | i | nt | nt | nt
COc1ccc(OCCC(=O)NC2=NCCS2)cc1 | i | i | i | i | i | nt | nt | nt
Cc1cc(NC(=O)CCC(=O)N(c2ccccc2)C(C)C(=O)NC2CCCC2)no1 (centres undefined) | i | i | i | i | i | nt | nt | nt
COc1cccc(CNC(=O)c2ccc3c(c2)sc2nc(-c4ccccc4)cn23)c1OC | nt | i | nt | nt | i | nt | nt | nt
COc1cc(N(C(=O)Cc2cccs2)C(C(=O)NC2CCCCC2)c2cccc(OC)c2OC)ccc1-n1cnnn1 (centres undefined) | i | ? | i | i | i | i | i | ?

Screening results from PubChem BioAssay.
